This note sets out measurements from PubChem BioAssay (Tox21).

Experiment [1] in a line: qHTS assay to identify small molecule agonists of the hypoxia (HIF-1) signaling pathway - cell viability counter screen (AID 1224844; calls by dose curve; also: nearly all actives have a fitted effect of over 50% in size; also: potency is read from the fitted curve at half-maximal effect). The procedure, abridged:
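HRE-bla ME-180 cells in medium with 0.5% dialyzed FBS were preincubated 5 hrs at 37C, exposed to compounds for 17 hrs, then viability was read as CellTiter-Glo luminescence after 30 min at room temperature, in the reporter wells.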
(In qHTS, concentration-response curves come from the screen itself.)

A short description of experiment [2]: qHTS assay to identify small molecule agonists of H2AX (AID 1224845; active = well fitted activation curve with a large enough effect in the signal ratio in the repeat runs, not every such curve was filed as active; the % refers to the signal ratio; also: potency is read from the fitted curve at half-maximal effect). The procedure, abridged: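 Wild-type CHO-K1 cells, plated overnight, exposed 3hr at 37C to 15 concentrations (0.76% DMSO final). Lysed, then HTRF anti-pH2AX (S139) cryptate and anti-H2AX-d2 antibodies, 24 hr room temperature; 665/620 nm emission read.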
Experiment [3] in a line: qHTS assay to identify small molecule agonists of the hypoxia (HIF-1) signaling pathway (AID 1224846; active = well fitted activation curve with a large enough effect in the signal ratio in the repeat runs, not every such curve was filed as active; the % refers to the signal ratio). The method, boiled down: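 HRE-bla ME-180 cells (beta-lactamase reporter under hypoxia response element) were plated at 2,000 cells/well in medium with 0.5% dialyzed FBS, rested 5 hrs, then given compounds in DMSO for 17 hrs at 37C, 5% CO2. Reporter induction was read with CCF4-AM FRET substrate.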

Experiment [4] is described as follows: qHTS assay to identify small molecule agonists of H2AX - cell viability counter screen (AID 1224847; calls by dose curve; also: nearly all actives have a fitted effect of over 30% in size; also: potency is read from the fitted curve at half-maximal effect). The procedure, abridged: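 Viability of CHO-K1 (wild type) cells after 3 hr compound exposure was measured by CellTiter-Glo luminescence.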
Experiment [5] is described as follows: qHTS assay to identify small molecule antagonists of the estrogen related receptor (ERR) signaling pathway from Tox21 library (AID 1224848). Also: nearly all actives have a fitted effect of over 50% in size. Also: potency is read from the fitted curve at half-maximal effect. The procedure, abridged: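 ERR reporter cell line (from NTP) seeded 2,000 cells/well, rested 6 h at 37 C/5% CO2, then pin-dosed with compounds in DMSO. After 18 h at 37 C, ONE-Glo added; luminescence read after 30 min at room temperature.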

A short description of experiment [6]: qHTS assay to identify small molecule agonists of the estrogen related receptor (ERR) signaling pathway from Tox21 library (AID 1224849; calls by dose curve; also: nearly all actives have a fitted effect of over 15% in size). The conditions noted are these: ERR reporter cell line, ONE-Glo luciferase, 18 h. The method, boiled down:
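ERR reporter cell line (NTP) seeded, rested 6 h at 37 C/5% CO2, then pinned with Tox21 compounds in DMSO. After 18 h at 37 C, ONE-Glo luciferase luminescence was read following 30 min at room temperature.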

A short description of experiment [7]: qHTS RealTime-Glo MT Cell Viability Assay in HepG2 cells - 24 hour (AID 1224867). Also: nearly all actives have a fitted effect of over 50% in size. The procedure, abridged: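 Tox21 10K library screened in qHTS format on HepG2 cells carrying RealTime-Glo reagents. Compounds were added after a 5 h preincubation, and the luminescent signal from continuous culture was measured repeatedly during 40 h treatment.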
The nature of experiment [8]: qHTS RealTime-Glo MT Cell Viability Assay in HEK293 cells - 32 hour (AID 1224868). Also: nearly all actives have a fitted effect of over 50% in size. Also: potency is read from the fitted curve at half-maximal effect. The procedure, abridged:
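Luminescence generated by NanoLuc from substrate produced by living HEK293 cells served as the viability signal. Each value reflects the reading at its stated time point during continuous 40 h compound exposure at 37 C.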

Experiment [9] in a line: A CellTox Green Cytotoxicity Assay to monitor cytotoxicity in HEK293 cells - 0 hour (AID 1224869). Also: nearly all actives have a fitted effect of over 50% in size. The method, boiled down:
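HEK293 cells premixed with CellTox Green dye were seeded at 600 cells/well and left 5 h at 37 C/5% CO2 before pin transfer of 23 nL compound in DMSO. Fluorescence from dye bound to dead-cell DNA was read during 40 h treatment.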

Experiment [10] is described as follows: qHTS RealTime-Glo MT Cell Viability Assay in HepG2 cells - 40 hour (AID 1224870). Also: nearly all actives have a fitted effect of over 50% in size. The method, boiled down:
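HepG2 cells (600/well) mixed with RealTime-Glo MT reagent, settled 5 h at 37 C/5% CO2 before compound addition. Nonlytic NanoLuc luminescence from viable-cell prosubstrate reduction read repeatedly during 40 h treatment at 37 C.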

Where “and” joins values, the source holds several entries; their conditions need not be identical. Equal entries are not always repeated. Records with an inconclusive call do not appear. Where a structure was tested more than once in an assay, its records may differ in their call. Calls of active or inactive are those of the source. Unless noted, calls follow the shape of the dose curve; as a rule, active = well fitted curve in the direction sought with a large enough effect in the repeat runs; inconclusive = weak or mixed curves; inactive = no such curve, though single readings can be large; an effect the other way counts as inactive or inconclusive.
% is scaled to controls: 0 for no effect and ±100 for the full control effect.

`O=C(O)CCCCCCCCCCCC(=O)O`: the Potency in experiment [1] is 48.2 µM (active) and inactive; in [2] it was 111 µM (active) and inactive. Further, the result in experiment [3] was inactive. For the same compound, the Potency result in [4], in [5], in experiment [7], in experiment [8], in [9] and in experiment [10] was “inactive” in each case. Also, the activity change, positive = activation in experiment [6] (at 92.4 µM (top of the series)) was -2.27% (inactive).

On to `COCCOCCOCCO`, for which the Potency result in [1], in [2], in [4], in experiment [5], in experiment [8] and in experiment [9] was “inactive” throughout. Further, the Potency result in experiment [10] is “inactive”. In addition, the result in experiment [3] was inactive. Moreover, in experiment [6] (at 92.4 µM (top of the series)), the activity change, positive = activation was 3.34% (inactive) and 5.65% (inactive).

Turning to `NCCOCCO`, the Potency entry in [1], in experiment [2], in experiment [4], in experiment [5], in experiment [8] and in experiment [9] was “inactive” in each case. In [10], the Potency result is “inactive”. In addition, in [3], the compound was classed as inactive. For the same compound, in experiment [6] (at 92.4 µM (top of the series)), the activity change, positive = activation was -2.16% (inactive) and 1.44% (inactive).

Regarding `Cc1ccc(N)c([N+](=O)[O-])c1`, the Potency result in [1], in experiment [2], in experiment [4], in experiment [7], in [8] and in [9] was “inactive” in each case. In experiment [10], the Potency result is “inactive”. For the same compound, the compound was called inactive in experiment [3].

For the compound `CC(=O)[C@@]1(O)CC[C@H]2[C@@H]3C[C@H](C)C4=CC(=O)C=C[C@]4(C)[C@@]3(F)[C@@H](O)C[C@@]21C`, the Potency result in experiment [1], in experiment [2], in [4], in [9] and in experiment [10] was “inactive” in each case. The result in [3] was inactive. The activity change, positive = activation in experiment [6] (at 42.5 µM (top of the series)) is -14.9% (inactive); in experiment [6] (at 92.4 µM (top of the series)), -31% (inactive). Further, the Potency in experiment [8] was 19.5 µM (active) and inactive.

As for `C=CC(C)(O)CCC=C(C)C` (configuration not stated), the Potency entry in experiment [1], in experiment [2], in experiment [4], in [7], in experiment [8] and in experiment [9] was “inactive” each time. The Potency entry in experiment [10] is “inactive”. Besides, in experiment [3], the compound was called inactive.

In the case of `CCCCCCOCCOCCO`, the Potency result in [1], in experiment [2], in [4], in [7], in experiment [8] and in experiment [9] was “inactive” throughout. Also, the Potency entry in [10] is “inactive”. Also, in experiment [3], the compound was called inactive.

With `ClC/C=C/CCl`, the Potency result in experiment [1], in experiment [2], in [4], in [5], in [7] and in experiment [8] was “inactive” in each case. The Potency entry in [9] and in experiment [10] was “inactive” each time. Also, in experiment [3], the result was inactive. The activity change, positive = activation in [6] (at 92.4 µM (top of the series)) is -1.09% (inactive) and 0.131% (inactive).

In the case of `CC(=O)Oc1c(C)c(C)c2c(c1C)CC[C@@](C)(CCC[C@H](C)CCC[C@H](C)CCCC(C)C)O2`, the Potency entry in experiment [1], in [2], in [4], in experiment [5], in experiment [8] and in [9] was “inactive” each time. Besides, in experiment [10], the Potency entry was “inactive”. Besides, the compound was classed as inactive in [3]. Moreover, the figures for the activity change, positive = activation in [6] (at 42.5 µM (top of the series)) and in [6] (at 92.4 µM (top of the series)) were 0% (inactive) and 5.86% (inactive), respectively.

With `Nc1ccc2c(c1)C(=O)c1ccccc1C2=O`, the Potency result in experiment [1], in experiment [2], in experiment [7], in experiment [8], in experiment [9] and in [10] was “inactive” throughout. In [3], the compound was classed as inactive. Moreover, the Potency in [4] is 98.9 µM (active) and inactive.

Turning to `Oc1c(Cl)ccc(Cl)c1Cl`, the Potency entry in [1], in [2], in experiment [4], in [5], in experiment [7] and in experiment [8] was “inactive” throughout. Further, the Potency result in [9] and in experiment [10] was “inactive” throughout. In experiment [3], the compound was called inactive. Besides, the activity change, positive = activation in experiment [6] (at 92.4 µM (top of the series)) is 1.41% (inactive) and -6.03% (inactive).

In the case of `Cc1ccc(C(C)(C)C)c(O)c1`, the Potency entry in experiment [1], in [2], in [7], in experiment [8], in [9] and in experiment [10] was “inactive” throughout. Also, the outcome in [3] was inactive. Moreover, the Potency in experiment [4] is 97.5 µM (active) and 89.8 µM (active). Also, in experiment [6] (at 92.4 µM (top of the series)), the activity change, positive = activation was -17.4% (inactive) and -15.2% (inactive).

With `OCCNCCO`, the Potency result in experiment [1], in experiment [2], in experiment [4], in experiment [5], in experiment [7] and in experiment [8] was “inactive” throughout. The Potency entry in experiment [9] and in experiment [10] was “inactive” each time. Also, the compound was called inactive in [3]. Moreover, in experiment [6] (at 92.4 µM (top of the series)), the activity change, positive = activation was -2.22% (inactive) and 4.53% (inactive).

Turning to `CCO[Si](CCCNC(N)=O)(OCC)OCC`, the Potency entry in experiment [1], in experiment [2], in experiment [4], in experiment [5], in experiment [7] and in [8] was “inactive” throughout. Also, the Potency entry in [9] and in experiment [10] was “inactive” in each case. Besides, the compound was classed as inactive in experiment [3]. In addition, the activity change, positive = activation in experiment [6] (at 92.4 µM (top of the series)) was 8.59% (inactive) and 5.1% (inactive).

`C=CC(=O)OCCCC`: the Potency result in [1], in [2], in experiment [4], in experiment [5], in [8] and in experiment [9] was “inactive” in each case. Further, the Potency result in [10] is “inactive”. Moreover, in [3], the compound was classed as inactive. Also, the activity change, positive = activation in [6] (at 92.4 µM (top of the series)) is 7.41% (inactive) and 1.06% (inactive).

On to `OC[C@@H](O)[C@@H](O[C@@H]1O[C@H](CO)[C@H](O)[C@H](O)[C@H]1O)[C@H](O)[C@@H](O)CO`, for which the Potency entry in [1], in experiment [2], in [4], in [5], in experiment [8] and in experiment [9] was “inactive” in each case. Further, in [10], the Potency entry is “inactive”. For the same compound, the outcome in [3] was inactive. In addition, the activity change, positive = activation in experiment [6] (at 42.5 µM (top of the series)) was 4.37% (inactive); in [6] (at 92.4 µM (top of the series)), 5.88% (inactive).

With `C=C1C[C@H]2[C@@H]3C=C(C)C4=CC(=O)CC[C@]4(C)[C@H]3CC[C@]2(C)[C@@]1(OC(C)=O)C(C)=O`, the Potency result in experiment [1], in experiment [2], in [4], in experiment [7], in experiment [9] and in experiment [10] was “inactive” throughout. Further, the result in [3] was inactive. For the same compound, in [5], the Potency is 24.8 µM (active) and 21.1 µM (active). Also, in experiment [6] (at 42.5 µM (top of the series)), the activity change, positive = activation is -56.4% (inactive) and -29.1% (inactive).

On to `FC(F)(F)C(Cl)Br` (configuration not stated), for which the Potency entry in experiment [1], in experiment [2], in [4], in experiment [5], in [7] and in experiment [8] was “inactive” in each case. Further, the Potency result in experiment [9] and in experiment [10] was “inactive” throughout. Further, the call in experiment [3] was inactive. Besides, the results for the activity change, positive = activation in experiment [6] (at 42.5 µM (top of the series)) and in [6] (at 92.4 µM (top of the series)) were 6.22% (inactive) and 3.79% (inactive), respectively.

On to `CCCCCCCCCCCCCO`, for which the Potency entry in experiment [1], in experiment [2], in experiment [4], in [5], in experiment [7] and in [8] was “inactive” in each case. In addition, the Potency result in experiment [9] and in experiment [10] was “inactive” each time. For the same compound, in [3], the result was inactive. In addition, the activity change, positive = activation in [6] (at 92.4 µM (top of the series)) is 0.0318% (inactive) and 3.04% (inactive).

In the case of `Cc1ccc(S(=O)(=O)O)cc1C`, the Potency entry in [1], in experiment [2], in experiment [4], in [7], in experiment [8] and in experiment [9] was “inactive” throughout. Also, the Potency entry in experiment [10] is “inactive”. The compound was called inactive in [3].

As to `CC(C)[C@@H]1CC[C@@H](C)CC1=O`, the Potency entry in [1], in experiment [2], in experiment [4], in experiment [8], in experiment [9] and in experiment [10] was “inactive” throughout. In [3], the outcome was inactive.
